Mtb bLac sens – beta-lactam sensitization of Mtb H37Rv | M. tuberculosis H37Rv growth with meropenem, percent inhibition | inhibition, % at 25 µM | 0.27% of 330,000 active | AID 434955; call rule not given here;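 note: growth measured after seven days incubation then overnight dye step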
RecA splice inh – inhibitors of M. tuberculosis RecA intein splicing | P9WHJ3 | cell-free RecA intein splicing, fluorescence | inhibition, % (no concentration beside the values) | 0.75% of 290,000 active | AID 2221; in the data active = inhibition above about 30%
Target sequence (P9WHJ3 whole entry, looked up, canonical isoform): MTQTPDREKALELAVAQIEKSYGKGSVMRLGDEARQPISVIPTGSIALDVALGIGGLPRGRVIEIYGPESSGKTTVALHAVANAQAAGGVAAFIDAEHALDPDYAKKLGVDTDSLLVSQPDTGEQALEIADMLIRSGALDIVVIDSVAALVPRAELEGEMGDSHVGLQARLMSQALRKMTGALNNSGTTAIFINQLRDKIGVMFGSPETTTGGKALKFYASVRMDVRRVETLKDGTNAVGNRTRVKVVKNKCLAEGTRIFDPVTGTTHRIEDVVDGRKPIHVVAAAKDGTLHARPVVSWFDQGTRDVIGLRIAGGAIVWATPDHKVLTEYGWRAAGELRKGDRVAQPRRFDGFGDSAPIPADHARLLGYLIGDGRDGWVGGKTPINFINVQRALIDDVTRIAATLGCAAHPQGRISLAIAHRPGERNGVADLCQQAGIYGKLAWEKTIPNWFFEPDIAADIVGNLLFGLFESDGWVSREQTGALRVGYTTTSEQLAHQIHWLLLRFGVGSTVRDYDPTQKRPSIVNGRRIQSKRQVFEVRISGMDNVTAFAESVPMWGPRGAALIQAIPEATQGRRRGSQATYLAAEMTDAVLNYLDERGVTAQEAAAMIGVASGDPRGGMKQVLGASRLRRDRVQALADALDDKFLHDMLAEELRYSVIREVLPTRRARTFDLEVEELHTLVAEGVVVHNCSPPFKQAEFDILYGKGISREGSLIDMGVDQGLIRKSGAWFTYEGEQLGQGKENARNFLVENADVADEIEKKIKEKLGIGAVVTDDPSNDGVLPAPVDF
GDH-TPI counter – GDH-TPI coupled enzyme inhibition counter-screen | GDH-TPI coupled enzyme counterscreen, NADH absorbance | inhibition, % at 4.8 µM | 1.2% of 360,000 active | AID 588335
Mtb FBA inh – inhibitors of M. tuberculosis fructose-bisphosphate aldolase; inhibition, % at 1 µM; 2.3% of 360,000 active; P9WQA3; purified M. tuberculosis FBA, fluorescence read-out; AID 588726; in the data active = inhibition above about 27%
CCHFV vOTU inh – CCHFV vOTU protease inhibition. Pep-AMC fluorescence. inhibition, % at 11.5 µM. 0.55% of 370,000 active. AID 651958
GFP chromo cs – counter-screen GFP chromophore formation inhibition. 83% of 2,100 active. AID 434968. EC50, µM. shares compounds with RecA splice inh. cell-free GFP chromophore formation, fluorescence; call rule not given here
Of the large screens only hits and unclear results are named; the others gave an inactive call (follow-up assays come after a bar, where shown). Shown are actives, neighbours in structure and some others; about 4.2% of the full set was active somewhere. Cut-off read from the data, not from the text of the source, unless noted: active = inhibition above about 30%; inactive = the rest.

COC(=O)c1cc(-c2ccc3ccccc3c2)c(=O)n2c1CCC2	none (no result: Mtb bLac sens, RecA splice inh, GDH-TPI counter, Mtb FBA inh)
Cc1ccc(SC(=O)c2c(C)noc2-c2cc(C)on2)cc1	RecA splice inh 61 | GFP chromo cs 26
COc1ccc(CN(CCN2CCOCC2)C(=O)c2cc(Cl)ccc2F)cc1OC	none (no result: Mtb bLac sens, RecA splice inh, GDH-TPI counter, Mtb FBA inh)
COc1ccc(-n2c(SCC(=O)Nc3ccc4c(c3)OCO4)nc3sc4c(c3c2=O)CCCC4)cc1	none (no result: Mtb bLac sens, RecA splice inh, GDH-TPI counter, Mtb FBA inh)
CC(C)(C)c1cnnn1-c1ccc(C(=O)CCl)cc1	RecA splice inh 75 | GFP chromo cs 5.9
Nc1[nH]c(C(=O)c2ccccc2)c(-c2ccc3c(c2)OCO3)c1C(=O)NCCc1c[nH]c2ccccc12	none (no result: Mtb bLac sens, RecA splice inh, GDH-TPI counter, Mtb FBA inh)
CS(=O)(=O)Nc1ccc(C2=NN(S(=O)(=O)c3ccccc3)C(c3cccs3)C2)cc1 (stereo not given)	none
COc1ccc(CN2CN3Cc4ccccc4C3CS2(=O)=O)cc1 (stereo not given)	none (no result: Mtb bLac sens, RecA splice inh, GDH-TPI counter, Mtb FBA inh)
O=C1C(Cl)=C(N2CCCCC2)C(=O)C(Cl)=C1c1cnc(N2CCCCC2)s1	RecA splice inh 35 (no result: Mtb bLac sens, CCHFV vOTU inh) | GFP chromo cs 0.45
COc1ccc(Cn2c(O)c(/C=N/NC(=O)c3ccccc3O)c(=O)[nH]c2=O)cc1	RecA splice inh 31 | GFP chromo cs inactive
O=C(Cn1ncc(Cl)c(Cl)c1=O)c1ccc(Cl)cc1	none
O=C1CC(N2CCN(c3ccc(O)cc3)CC2)C(=O)N1Cc1cccs1 (stereo not given)	none (no result: RecA splice inh)
COc1ccc(-c2nc(C#N)c(N3CCN(c4cccc(Cl)c4)CC3)o2)cc1OC	none
COCCN(C(=O)CCl)C(C(=O)NC1CCCCC1)c1ccccc1C (stereo not given)	RecA splice inh 47 | GFP chromo cs 26
Cc1[nH]nc2c1C(CCc1ccccc1)C(C#N)=C(N)O2 (stereo not given)	Mtb bLac sens inconclusive, RecA splice inh 70.2 | GFP chromo cs 29.3
O=C(NC1CCCC1)C(c1ccc(F)cc1)N(Cc1ccccc1Cl)C(=O)CCl (stereo not given)	RecA splice inh 50 | GFP chromo cs inactive
Cc1ccc(-c2cc(=O)[nH][nH]2)c(C)c1	RecA splice inh 95 | GFP chromo cs 2.9
COc1ccc2[nH]c3c(Cl)ncnc3c2c1	RecA splice inh 76 | GFP chromo cs inactive
O=[N+]([O-])c1cc([N+](=O)[O-])c2cc3ccccc3nc2c1	RecA splice inh 93 | GFP chromo cs 4.9
N#CC1(NC(=O)COC(=O)c2cc(O)c3ccccc3c2O)CCCCC1	RecA splice inh 81 (no result: CCHFV vOTU inh) | GFP chromo cs 4.8
Nc1ccc(N)c(C(=O)O)c1	RecA splice inh 56.8 (no result: CCHFV vOTU inh) | GFP chromo cs 9.73
O=C(CN1C(=O)/C(=C2\SC(=S)N(CCS(=O)(=O)O)C2=O)c2ccccc21)Nc1cccc(Br)c1	RecA splice inh 46 | GFP chromo cs 25
CSc1ccc(C(c2c(C)[nH][nH]c2=O)c2c(C)[nH][nH]c2=O)cc1	RecA splice inh 98 | GFP chromo cs 0.57
Cc1ccc(N(C(=O)CCl)C(C(=O)NC2CCCCC2)c2cccnc2)cc1C (stereo not given)	RecA splice inh 72 (no result: GDH-TPI counter, Mtb FBA inh) | GFP chromo cs 2.6
COc1ccc(-c2cc(=O)n(-c3ccc([N+](=O)[O-])cc3)[nH]2)cc1	RecA splice inh 90 | GFP chromo cs 5.4
COc1cccc(NC(=O)N2CC[C@@H]3[C@H]2c2cc(-c4cccc(C#N)c4)ccc2N(C)[C@@H]3CO)c1	none (no result: Mtb bLac sens, RecA splice inh, GDH-TPI counter, Mtb FBA inh)
CC1=NN(c2nc(C)cc(C)n2)C(=O)C1CCC(C)C (stereo not given)	none
CN(C)S(=O)(=O)n1cc(/C=C(\NC(=O)c2ccccc2F)C(=O)NCCN2CCOCC2)c2ccccc21	none (no result: Mtb bLac sens, RecA splice inh)
CCOC(=O)C1(CCOc2ccccc2)CCN(Cc2ccc(O)c(Cl)c2)CC1	RecA splice inh 43 | GFP chromo cs inactive
CC(=O)c1cc(-c2cccc(C#N)c2)c(=O)n2c1CCC2	none (no result: Mtb bLac sens, RecA splice inh, GDH-TPI counter, Mtb FBA inh)
Cn1nc(N)c2c(-c3ccc(Cl)cc3)c(C#N)c(N)nc21	none
Cc1[nH]nc2c1C(c1ccco1)C(C#N)=C(N)O2 (stereo not given)	RecA splice inh 57.8 | GFP chromo cs 26.4
CC(=O)c1cccc(-c2ccc3c(=O)[nH]c(Nc4ccccc4)cc3c2)c1	RecA splice inh 94, CCHFV vOTU inh 104 | GFP chromo cs 8.6
O=C(CCl)N1c2ccccc2CCc2ccccc21	RecA splice inh 80 | GFP chromo cs 22
CN(C)C(=S)N=Nc1[nH]c2ccccc2c1O	RecA splice inh 58.6 (no result: GDH-TPI counter, Mtb FBA inh) | GFP chromo cs 8.19
ClCc1nnc(-c2cc3c(s2)CCCC3)o1	RecA splice inh 39 (no result: Mtb bLac sens) | GFP chromo cs 28
COc1cc(/C=C2\N=C(c3ccccc3)OC2=O)ccc1OCc1c(C)no[n+]1[O-]	none
COc1ccc(-c2[nH]n(-c3ccc([N+](=O)[O-])cc3)c(=O)c2C=NCc2ccc(F)cc2)cc1	none
N#CC1=C(N)Oc2n[nH]c(-c3ccccc3)c2C1c1ccncc1 (stereo not given)	RecA splice inh 64.6 | GFP chromo cs 26.7
CCCc1[nH][nH]c(=O)c1C(c1ccccc1)C(C#N)C#N (stereo not given)	RecA splice inh 62 | GFP chromo cs 20
C#CCNC(=O)C[C@H]1C(=O)N(Cc2ccc(OC)cc2)C2=CCCCC[C@@]21C(=O)OC	none (no result: Mtb bLac sens, RecA splice inh, GDH-TPI counter, Mtb FBA inh)
COC(=O)[C@]12C[C@H](CC(=O)NCc3ccc(C)o3)C(=O)N(Cc3ccc4c(c3)OCO4)C1=C[C@H](C(C)C)O[C@@H]2C1CC1	none (no result: Mtb bLac sens, RecA splice inh, GDH-TPI counter, Mtb FBA inh)
Cc1cc(=O)oc2c(CN3CCCCC3)c(O)ccc12	none (no result: Mtb bLac sens, RecA splice inh, Mtb FBA inh)
COc1cccc(-c2cc(CNC(=O)[C@H]3O[C@@H](n4cnc(C(N)=O)n4)[C@H](O)[C@@H]3O)no2)c1	none (no result: Mtb bLac sens, RecA splice inh, GDH-TPI counter, Mtb FBA inh)
CCCCCC[C@@H](CCCc1ccccc1OC)CN(CCCC)S(C)(=O)=O	none (no result: Mtb bLac sens, RecA splice inh, GDH-TPI counter, Mtb FBA inh)
Cc1cccc(NNC(=O)C(=O)NNc2cccc(C)c2)c1	none
Cc1ccc(C2c3c(n[nH]c3C)C(=O)N2c2ccccc2)cc1 (stereo not given)	none (no result: Mtb bLac sens, RecA splice inh, GDH-TPI counter, Mtb FBA inh)
Cc1[nH]nc2c1C(c1ccc(F)cc1)N(c1ccccc1)C2=O (stereo not given)	none (no result: Mtb bLac sens, RecA splice inh, GDH-TPI counter, Mtb FBA inh)
COc1ccccc1-c1coc2c(CN3C(C)CCCC3C)c(O)ccc2c1=O (stereo not given)	none
CC(C)CNc1ccc2c(c1)OC[C@@H](CC(C)C)NS2(=O)=O	none (no result: Mtb bLac sens, RecA splice inh, GDH-TPI counter, Mtb FBA inh)
O=C(CCl)Nc1ccc(N=Nc2ccccc2)cc1	RecA splice inh 78.8 (no result: Mtb bLac sens) | GFP chromo cs 30.3
C=CCOC(=O)C1=C(C)NC(=O)NC1c1ccc(OC(=O)c2ccco2)c(OC)c1 (stereo not given)	RecA splice inh 31 | GFP chromo cs inactive
CCOC(=O)C1CCCN(C(=O)c2cc(-c3ccccc3)nc3ccccc23)C1 (stereo not given)	none
O=C(NN=Cc1ccc(N2CCOCC2)s1)c1ccc([N+](=O)[O-])cc1	none (no result: RecA splice inh)
COc1cc(C2CC(c3cccs3)=NN2C(=O)CCl)ccc1OC(F)F (stereo not given)	RecA splice inh 80 | GFP chromo cs 1.8
CCCCc1ccc(NC(=O)CSCc2cc(=O)[nH][nH]2)cc1	RecA splice inh 64.2 | GFP chromo cs 17.3
O=C(O)c1cc2c(s1)CCCC2	none (no result: RecA splice inh)
O=C(CSCc1cc(=O)[nH][nH]1)Nc1ccc(F)cc1	RecA splice inh 84.5 | GFP chromo cs 12.4
[O-][N+]1=c2ccc(Nc3ccccc3)cc2=NC12CCCCC2	RecA splice inh 80.0 | GFP chromo cs 11
O=c1[nH]cnc(O)c1C(c1ccc(Br)cc1)c1c(O)nc[nH]c1=O	none
O=C(c1cc(F)c(F)cc1Cl)N1CCN(c2ccc([N+](=O)[O-])c3ncccc23)CC1	RecA splice inh 32.3 | GFP chromo cs 23.2
